# Bioassay records: PubChem, National Center for Advancing Translational Sciences (NCATS)
# HepG2 tox = counter-screen for TGF-b inhibitors: cytotoxicity in HepG2 cells; 0.76% of 410,000 active; HepG2 CAGA-GFP viability, ATP luminescence, 18 h; AID 588856; Potency, µM (series often up to 46.1 µM), for inactives: at the top dose activity change, negative = cytotoxicity, usual class: cytotoxic
#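 CellTiter-Glo luminescence gave cytotoxicity after 18 hours at 37 degrees C. The cells were HepG2 CAGA-GFP in 1% FBS DMEM, stimulated with 500 pg/mL TGF-beta after compound addition. %Activity was normalised to no-cell wells (complete cell-killing) and DMSO (no toxicity), and curves were fitted and classified.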
# TDP1 cell CPT = DT40-hTDP1 cell growth loss with CPT. 12% of 420,000 active. chicken DT40 Tdp1-/-;hTDP1 cells + 20 nM CPT, ATP luminescence, 48 h. AID 686979. Potency, µM (highest dose often 46.2 µM), without a hit: top-dose activity change, negative = growth inhibition, most hits filed as inhibitors; note: % is set by controls: 0 for no effect and ±100 for the full control effect; nearly all actives have a fitted effect of over 55% in size
#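 Cell growth measured by CellTiter-Glo luminescence after a minimum 48 h, 37 C compound exposure with 20 nM CPT in Tdp1-knockout DT40 cells stably expressing hTDP1, seeded 400/well; qHTS titration format.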
# TDP1 cell noCPT = qHTS for Inhibitors of human tyrosyl-DNA phosphodiesterase 1 (TDP1): qHTS in cells in absence of CPT; AID 686978, 2013; Potency, µM (top dose mostly 46.2 µM), for the others: top-dose activity change, negative = growth inhibition, usual class: inhibitors; DT40 Tdp1-/- hTDP1 cells, no CPT, ATP luminescence, 48 h; 15% of 420,000 active; note: % is set by controls: 0 for no effect and ±100 for the full control effect; nearly all actives have a fitted effect of over 55% in size
#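 Growth of hTDP1-complemented DT40 Tdp1-knockout cells is measured by ATP luminescence after at least 48 hr compound exposure at 37 °C, with DMSO substituting for the 20 nM CPT used in the parallel screen.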
# TGFb SMAD3 inh = blocks TGF-b signaling. HepG2 CAGA-GFP TGF-b/SMAD3 reporter, GFP fluorescence, 18 h; TGF-beta stimulated, 500 pg/mL final. Potency, µM (series often up to 46.1 µM), inactives show at the highest dose activity, negative = inhibition, most hits filed as inhibitors. 1.2% of 410,000 active. AID 588855; note: % is set by controls: 0 for no effect and ±100 for the full control effect; nearly all actives have a fitted effect of over 65% in size
#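 First, reporter cells (HEPG2 CAGA-GFP) rested 2 h at 37 degrees C. Next, compounds were pinned in and TGF-beta added to 500 pg/mL final. After 18 h, GFP was imaged per cell and summed per well.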
# HT1080 IDH1KD tx = HT-1080 IDH1 knockdown cell toxicity (counter line); 2% of 360,000 active; Potency, µM (highest dose often 46.1 µM), for the others: at the top dose activity, negative = toxicity, most hits filed as cytotoxic; HT-1080 IDH1 knockdown viability, ATP luminescence, 48 h; AID 686971;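 note: 0% = DMSO wells and -100% = cell-free medium wells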
#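 Assay cells: HT-1080 with IDH1 knockdown, 750 per well, RPMI/5% FBS. Exposure: 48 h at 37 °C following 2 h pre-incubation. Read: CellTiter-Glo luminescence; fitted concentration-response, curve class assigned.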
# HT1080NT lethal = kills 2HG-producing HT-1080-NT fibrosarcoma cells; HT-1080-NT fibrosarcoma viability, CellTiter-Glo ATP luminescence, 48 h; Potency, µM (titrated, usually from 46.1 µM), inactives show top-dose activity, negative = less viability, usual class: cytotoxic; 1.6% of 360,000 active; AID 686970;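 note: NT is the 2HG producing partner of a matched IDH1 knockdown line; 0% = DMSO-treated cells and -100% = media-only wells without cells; nearly all actives have a fitted effect of over 55% in size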
#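 Toxicity toward the 2HG-producing NT line was scored as %Activity, normalised to DMSO and no-cell wells, from CellTiter-Glo luminescence after 48 hours' treatment.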
# * marks the source's active call; other numbers are inactive results; ? = inconclusive; . = no result shown. Shown are actives, neighbours in structure and some others; about 17% of the full set was active somewhere. Calls come from the whole dose curve; as a rule, active = well fitted curve in the direction sought with a large enough effect; inconclusive = small, poorly fitted or top-dose-only effect, or another doubt; inactive = no such curve, though single readings can be large; an effect the other way counts as inactive or inconclusive. Potency is the fitted concentration of half-maximal effect.
SMILES,HepG2 tox,TDP1 cell CPT,TDP1 cell noCPT,TGFb SMAD3 inh,HT1080 IDH1KD tx,HT1080NT lethal
CCc1nc2c(OCCC3CCCCC3)cccn2c1N(C)C(=O)c1ccncc1,-4%,16µM*,15µM*,-1%,7%,-1%
O=C(c1ccc2c(c1)OCCO2)C1CCN(C(=O)Nc2ccccc2F)CC1,1%,7%,?,-1%,-7%,-9%
CCCc1c(C(=O)N/N=C/C=C/c2ccccc2)nnn1-c1nonc1N,-35%,-19%,-25%,-12%,-11%,-8%
CCc1ccc(Nc2n[n+](-c3ccccc3)c(-c3c(Cl)cccc3Cl)s2)cc1,-108%,23µM*,15µM*,7.1µM*,?,21µM*
CCN(CC)c1ccc(NC(=O)CN2CCN(c3ccc(F)cc3)CC2)cc1,3%,?,?,6%,0%,-5%
O=C(NCC1COc2ccccc2O1)c1cccc(S(=O)(=O)N2CCOCC2)c1 (stereo not drawn),4%,?,-21%,10%,2%,6%
COc1ccccc1CN1CC(C(=O)NCc2ncccc2C)CCC1=O (stereo not drawn),-9%,1%,3%,-4%,-1%,20%
COc1ccc(CNC(=O)O[C@H]2CN(C(=O)OC(C)C)N(C(=O)OC(C)C)[C@@H]3CN(S(=O)(=O)c4ccc(C)cc4)C[C@]23O)cc1OC,-10%,?,23µM*,-10%,0%,0%
Cc1nc2c(Br)cc(Br)cc2c(=O)n1-c1ccccc1NC1OCC(O)C(O)C1O (stereo not drawn),1.6µM*,7.3µM*,8.2µM*,6%,-14%,-3%
COc1ccc(C(=O)Nc2ccc3c(c2)CCCN3S(=O)(=O)c2ccc(C)cc2)cc1,-15%,21µM*,13µM*,?,.,.
CCCOc1ccc(-c2cccc(NS(=O)(=O)c3ccc(CC)cc3)c2)nn1,-31%,16µM*,18µM*,?,.,.
CC1=NNC(=O)C1CC(=O)N/N=C/c1cccs1 (stereo not drawn),4%,1%,0%,-7%,-1%,3%
COCC(C)n1c(C)cc(C(=O)CN2C(=O)NC3(CCCCC3C)C2=O)c1C (stereo not drawn),19%,?,21µM*,12%,10%,6%
O=C(NCC1CCCO1)C1CCCN(Cc2cnn(-c3ccccc3)c2-n2cccc2)C1 (stereo not drawn),-12%,-16%,?,7%,-5%,-5%
COc1ccccc1CNc1nc(Nc2ccc(C)cc2C)c2sccc2n1,-49%,15µM*,7.3µM*,?,23µM*,21µM*
O=C(CSc1nnc(COc2ccc(F)cc2)o1)N1c2ccccc2CCc2ccccc21,8%,?,16µM*,?,?,-23%
Cc1ccc(C(=O)c2c3ccc(C(F)(F)F)cc3[n+]([O-])n2CCCN)cc1,-32%,23µM*,23µM*,-13%,1%,2%
O=C1OC(c2ccccc2)(c2cc(Br)ccc2O)c2ccccc21 (stereo not drawn),-183%,18µM*,?,20µM*,21µM*,16µM*
Cc1ccc(N2C(=N)/C(=C3/Nc4ccccc4S3)C(c3ccccc3)C2=O)cc1 (stereo not drawn),-2%,?,4.6µM*,0%,1%,-1%
Cc1ccc(Cl)cc1NS(=O)(=O)c1cc2c3c(c1)CC(=O)N3CCC2,-17%,?,?,-1%,.,.
CCN(CC)C(=S)Nc1cc(C(=O)OC)ccc1C(=O)OC,4%,20%,-5%,5%,-4%,14%
CCC(=O)N1CCc2cc(S(=O)(=O)CCC(=O)Nc3cc(Cl)ccc3OC)ccc21,-9%,?,?,?,.,.
